The results in this text go back to PubChem BioAssay (NCI).

Compounds without any hit were thinned out: in the full panel of roughly 83,000, 20% have a hit.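 Activity criterion: percent growth below 10, measured after cells in 96-well plates were exposed to a single compound concentration for 48 hours.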 Values without a mark were called inactive. Calls of active or inactive are those of the source.

Among the test systems are T-47D breast; BT-549 breast; MDA-MB-435 melanoma; SW-620 colon; MCF7 breast; HCT-116 colon; HCC-2998 colon.
Holding throughout (assay): NCI-60 one-dose screen, 48 h (100 = growth as untreated, 0 = no growth, -100 = all killed)
What all share (conditions): 10 µM unless noted

With `COc1cc2c(c(OC)c1OC)CCC(c1cccc(C(=O)Nc3ccccc3Br)c1)O2` (stereo unspecified), the growth in the test with T-47D breast is 68.6%; in the test on BT-549 breast, 69.6%; in the test with MDA-MB-435 melanoma, 94%; in the test on SW-620 colon, 99.6%; with MCF7 breast, 91.8%; in the test with HCT-116 colon, 74.7%. The growth with HCC-2998 colon is 90%.
Turning to `C=CCn1c(SCC(=O)Nc2ccc(C(=O)/C=C/c3ccc(Cl)cc3)cc2)nnc1-c1ccccc1`, the growth is 73% with T-47D breast; 71.3% in the test on BT-549 breast; 77.5% in the test with MDA-MB-435 melanoma; 98.4% in the test with SW-620 colon; 24.4% in the test with MCF7 breast; -78.6% (active) with HCT-116 colon. Moreover, the growth in the test with HCC-2998 colon is 96.4%.
Regarding `N#Cc1c(-c2ccc(F)cc2)cc(-c2cccc(Cl)c2)[nH]c1=O`, the growth in the test with T-47D breast was 59.9%; in the test with BT-549 breast it was 54.6%; in the test on MDA-MB-435 melanoma it was 77.1%; in the test with SW-620 colon, 104%; in the test with MCF7 breast, 54.5%; with HCT-116 colon, 67.1%. In the test on HCC-2998 colon, the growth was 94.2%.
Regarding `COc1cc(/C=C/C(=O)c2ccc(-n3cc(CN4CCN(c5cc6c(cc5F)c(=O)c(C(=O)O)cn6C5CC5)CC4)nn3)cc2)cc(OC)c1OC`, the growth in the test with T-47D breast was 101%; in the test on BT-549 breast, 92.5%; in the test on MDA-MB-435 melanoma it was 81.9%; in the test on SW-620 colon it was 85.9%; in the test with MCF7 breast, 61.4%; with HCT-116 colon, 17.3%. For the same molecule, in the test on HCC-2998 colon, the growth is 83.3%.
Regarding `CC(C)=CCC[C@](C)(O)C1CC[C@]2(C)[C@@H]1CC[C@@H]1[C@@]3(C)CC/C(=N\OCCC#N)C(C)(C)[C@@H]3CC[C@]12C` (stereo partly specified), the growth in the test with T-47D breast is 52.6%; with BT-549 breast, 102%; with MDA-MB-435 melanoma it was 87.7%; in the test on SW-620 colon it was 78.8%; with MCF7 breast it was 63.2%; in the test on HCT-116 colon, 66.2%. Moreover, in the test on HCC-2998 colon, the growth was 84.5%.
For the molecule `Cc1csc(Nc2nc(-c3cccc(Cl)c3)nc(C(Cl)(Cl)Cl)n2)n1`, the growth with T-47D breast is 5.33% (active); in the test on BT-549 breast it was 96.8%; in the test on MDA-MB-435 melanoma, 54.1%; with SW-620 colon, 42.4%; in the test on MCF7 breast it was 20.7%; in the test with HCT-116 colon, 37.9%. For the same molecule, the growth in the test with HCC-2998 colon is 7.13% (active).
`O=C1C=CC2(O)OC(c3ccccc3)CC(=O)C2=C1O` (stereo unspecified): the growth is 83.6% in the test with T-47D breast; 74% in the test with BT-549 breast; 87.7% in the test on MDA-MB-435 melanoma; 102% in the test on SW-620 colon; 86% in the test on MCF7 breast; 82.9% in the test with HCT-116 colon. In the test with HCC-2998 colon, the growth is 101%.
Regarding `CCOC(=O)CC1CSC(N/N=C/c2ccc(O)cc2)=N1` (stereo unspecified), the growth was 93.2% with T-47D breast; 100% in the test with BT-549 breast; 103% in the test on MDA-MB-435 melanoma; 98.1% in the test with SW-620 colon; 91% with MCF7 breast; 81.1% with HCT-116 colon. Further, the growth with HCC-2998 colon is 97.4%.
On to `CCOC(=O)/C(=C/c1ccc([N+](=O)[O-])cc1)C(=O)c1ccccc1`, for which the growth in the test on T-47D breast was 41.9%; in the test on BT-549 breast it was 6.8% (active); in the test on MDA-MB-435 melanoma, 28.1%; in the test on SW-620 colon it was 6.12% (active); with MCF7 breast it was 22.7%; with HCT-116 colon, -8.58% (active). Further, the growth in the test with HCC-2998 colon was 47.7%.
With `O=CN1N=C(c2cccc(Nc3ccncc3)c2)CC1c1ccc2c(c1)OCO2` (stereo unspecified), the growth is 79.1% in the test on T-47D breast; 106% in the test on BT-549 breast; 92.1% in the test on MDA-MB-435 melanoma; 102% in the test on SW-620 colon; 81.7% in the test on MCF7 breast; 83.1% with HCT-116 colon. Moreover, the growth in the test with HCC-2998 colon is 98.5%.
For `COc1cc(CNC(=O)CCCC/C=C/C(C)C)ccc1OCc1cn(-c2ccc(C(F)(F)F)cc2)nn1`, the growth in the test on T-47D breast was 70.2%; with BT-549 breast, 84.5%; in the test on MDA-MB-435 melanoma it was 107%; in the test with SW-620 colon it was 41.3%; in the test on MCF7 breast, 75.2%; in the test with HCT-116 colon, 2.97% (active). Also, the growth in the test on HCC-2998 colon was 94.8%.
Regarding `CC1(C)CC(=O)C2=C(C1)OC(C(=O)c1ccccc1)C2c1cccc(Oc2ccccc2)c1` (stereo unspecified), the growth in the test on T-47D breast is 5.71% (active); in the test on BT-549 breast, 40.1%; in the test with MDA-MB-435 melanoma, 44.5%; in the test on SW-620 colon, 54.2%; with MCF7 breast, 28.5%; in the test with HCT-116 colon, 33.8%. In addition, the growth in the test on HCC-2998 colon was 71.9%.
For the molecule `N/C(=N\c1nc2ccccc2s1)NC(=O)Nc1ccccc1`, the growth with T-47D breast is 39.4%; with BT-549 breast it was 49.5%; in the test with MDA-MB-435 melanoma it was 2.22% (active); in the test with SW-620 colon it was 24.7%; with MCF7 breast, 16.6%; in the test on HCT-116 colon, 17.1%. Besides, the growth in the test on HCC-2998 colon was 62.7%.
With `CCOc1cc(\C=N/N=C(N)/C(N)=N\N=C/c2ccc(O)c(OCC)c2)ccc1O`, the growth in the test on T-47D breast is 47.4%; with BT-549 breast it was 93.1%; in the test on MDA-MB-435 melanoma, 98.7%; in the test with SW-620 colon it was 108%; with MCF7 breast it was 91.5%; in the test on HCT-116 colon, 99.6%. Besides, the growth in the test on HCC-2998 colon is 98.6%.
Regarding `NCCCCCNc1noc(Cc2c[nH]c3cc(Br)ccc23)n1`, the growth with T-47D breast is 25.9%; in the test on BT-549 breast, 44.9%; in the test on MDA-MB-435 melanoma it was -37% (active); with SW-620 colon, 18.6%; in the test on MCF7 breast, 21.8%; in the test with HCT-116 colon, 23%. The growth in the test with HCC-2998 colon was 64%.
Consider `COc1ccc(-c2csc(NC(=O)CSc3nc(C)cc(=O)[nH]3)n2)cc1`, for which the growth in the test on T-47D breast was 89.2%; in the test with BT-549 breast, 86.1%; with MDA-MB-435 melanoma it was 108%; in the test with SW-620 colon it was 101%; in the test on MCF7 breast, 92.8%; in the test with HCT-116 colon, 102%. Further, the growth in the test on HCC-2998 colon was 117%.
As to `COc1ccc(C(=O)/C=C/c2ccc(C)cc2)cc1S(N)(=O)=O`, the growth in the test with T-47D breast was 94.1%; in the test with BT-549 breast it was 64.1%; with MDA-MB-435 melanoma, 88.3%; in the test on SW-620 colon, 21.9%; in the test with MCF7 breast it was 22%; with HCT-116 colon, 9.96% (active). For the same molecule, in the test on HCC-2998 colon, the growth was 99%.
For `CC(C)C(=O)Nc1ncc(C(=O)NCCN(Cc2ccccc2)C(=O)c2ccc(S(=O)(=O)Nc3ccccc3)cc2)s1`, the growth was 91.7% with T-47D breast; 89.2% in the test with BT-549 breast; 98.1% with MDA-MB-435 melanoma; 107% with SW-620 colon; 85.8% with MCF7 breast; 90.9% in the test on HCT-116 colon. The growth in the test with HCC-2998 colon was 106%.
